Glioma ERSR ind: induces the endoplasmic reticulum stress response in human glioma cells; U87-MG GRP78 promoter luciferase reporter, 16 h; Potency, µM, for the others: top-dose activation, most hits filed as activators; 420,000 compounds, 0.02% hits; AID 602332; note: potency is the fitted concentration of half-maximal effect; series mostly up to about 76 µM; % of control where 0% means no effect; nearly all actives have a fitted effect of over 35% in size
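ERSR induction read as luciferase luminescence (Bright-Glo, 10 min at room temperature) in stably transfected human U87-MG glioma cells exposed to compounds for 16 h, using GRP78 as sensor.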
TRHR enhancer-1: allosteric enhancers of human TRH receptor; 360,000 compounds, 0.66% hits; enhancement, % at 2 µM; P34981; TRHR cells, fluo-8 calcium fluorescence, EC20 TRH enhancement; in the data active = enhancement above about 30%; note: 0% is about no effect
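Enhancer read-out: after compound pinning and an initial kinetic agonist-mode read, an EC20 of TRH (10 nM final) was injected and fluo-8 calcium signal (Ex 480/Em 530) followed at 1 s/cycle for 100 cycles in TRHR-expressing cells.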
TRHR agonist-1: activates the human TRH receptor | TRHR cells, calcium flux fluo-8, FDSS agonist mode | activation, % at 2 µM | 360,000 compounds, 0.18% hits | AID 493084; in the data active = activation above about 30%; note: 0% is about no effect
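Fluo-8-loaded TRHR cells; 10 s baseline, compound added, kinetic Ca2+ fluorescence read 1/s, agonist mode.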
D1 potentiator: enhances dopamine response at the human D1 receptor; 360,000 compounds, 0.036% hits; potentiation, % at 10 µM; P21728; HEK293 TREx D1 cells, calcium flux, dopamine EC20 potentiation; AID 504651; in the data active = potentiation above about 30%; note: 0% is about no effect
Target sequence (P21728 whole entry, looked up): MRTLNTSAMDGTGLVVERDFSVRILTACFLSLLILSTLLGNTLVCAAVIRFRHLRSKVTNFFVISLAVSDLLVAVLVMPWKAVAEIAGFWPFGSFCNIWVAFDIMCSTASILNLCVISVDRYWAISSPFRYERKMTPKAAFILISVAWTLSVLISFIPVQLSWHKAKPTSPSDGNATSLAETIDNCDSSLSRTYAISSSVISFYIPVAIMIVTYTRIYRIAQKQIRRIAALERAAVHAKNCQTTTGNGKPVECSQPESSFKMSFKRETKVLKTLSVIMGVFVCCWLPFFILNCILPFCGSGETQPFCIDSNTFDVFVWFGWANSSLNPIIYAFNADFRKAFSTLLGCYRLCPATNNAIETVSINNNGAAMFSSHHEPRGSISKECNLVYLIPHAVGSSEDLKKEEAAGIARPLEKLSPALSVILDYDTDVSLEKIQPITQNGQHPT
D1 antag: antagonists of human D1 dopamine receptor | P21728 | HEK293 TREx D1 cells, calcium flux, dopamine EC80; stronger effect = lower value | activity change, negative = inhibition, % at 10 µM | 360,000 compounds, 3.2% hits; in the data active = activity change below about -30%; note: % is set by controls: 0 for no effect and ±100 for the full control effect
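Inducible Hek293 Trex D1 cells (tetracycline, overnight, 30 C). Calcium dye 30–90 min RT. Antagonist mode: EC80 dopamine added after 180 s compound read.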
D1 ag: activates the human D1 dopamine receptor | 360,000 compounds, 1% hits | HEK293 T-REx D1 cells, calcium flux, agonist mode | AID 504660 | activation, % at 2 µM | P21728; in the data active = activation above about 30%; note: 0% is about no effect
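Agonism was scored from calcium flux recorded over 180 s (1 read/s) after pintool compound addition, following a 10-cycle baseline. Cells were inducible force-coupled HEK293 TREx D1, plated overnight at 30 C and loaded with no-wash calcium dye.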
TRHR enhancer-2: human TRH receptor allosteric enhancement confirmation. TRH receptor cell assay, enhancer confirmation qHTS. 970 tested, under 10 active. activity change, negative = inhibition, % at 46.1 µM. shares compounds with TRHR enhancer-1;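 note: compound effect scored on response to added TRH at EC20 of 10 nM; 0% is about no effect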
TRHR agonist-2: confirmation of human TRH receptor agonists. shares compounds with TRHR enhancer-1. TRHR-expressing cells, agonist activation read-out. Potency, µM (titrated, usually from 46.1 µM), for the others: at the top dose activation, hits mostly activators. 970 compounds, 8% hits; note: potency is the fitted concentration of half-maximal effect; 0% is about no effect; nearly all actives have a fitted effect of over 75% in size
* hit, by the source's call; ? = inconclusive; · = no result given. Compounds with a hit are over-represented: about 4% of the library has one in this group of screens. Unless noted, calls come from the whole dose curve; as a rule, active = well fitted curve in the direction sought with a large enough effect; inconclusive = small, poorly fitted or top-dose-only effect, or another doubt; inactive = no such curve, though single readings can be large; an effect the other way counts as inactive or inconclusive.

SMILES | Glioma ERSR ind | TRHR enhancer-1 | TRHR agonist-1 | D1 potentiator | D1 antag | D1 ag | TRHR enhancer-2 | TRHR agonist-2
COc1ccc(NC(=O)C2=C(C)Nc3ncnn3C2c2ccc(O)cc2)cc1 (stereo not given) | -5% | 9 | 1 | 1 | 11 | 0 | · | ·
Cc1ccc(C)c(C(=O)N2CCC(C3(c4ccccn4)NC(=O)N(CC4CCCO4)C3=O)CC2)c1 (stereo not given) | -3% | · | · | · | · | · | · | ·
CCOC(=O)/C(C#N)=C/c1cccc(F)c1 | 3% | 9 | 43* | -3 | 2 | 1 | 3 | 7%
COc1ccc(C(=O)Oc2ccc(/C=N/NC(=O)c3ccccc3OC)cc2[N+](=O)[O-])cc1 | -2% | 51* | 0 | -6 | 3 | 2 | -3 | 2%
Cc1cccc(OCCNS(=O)(=O)c2ccc(Cl)cc2)c1 | 1% | 51* | 1 | 7 | -8 | 4 | 4 | 1%
Cc1ccccc1OCC(O)CN1CCN(c2ccc(Cl)cc2)CC1 (stereo not given) | -5% | 51* | 1 | -12 | -26 | 5 | 4 | 0%
COc1ccc(N=Nc2ccc(O)c3ncccc23)cc1 | 0% | 6 | -1 | -1 | 45 | 12 | · | ·
COc1ccc(COC(=O)C2=C(C)NC(=O)NC2c2ccccc2)cc1 (stereo not given) | -8% | 44* | 0 | 4 | 11 | 6 | -5 | 0%
Cc1cc(C)c2nc(N(CCCN(C)C)C(=O)C3=COCCO3)sc2c1 | -1% | 1 | 4 | -6 | -20 | 21 | · | ·
Clc1ccc(-c2nn3c(-c4cc(-c5ccccc5)n[nH]4)nnc3s2)cc1 | 3% | · | · | · | · | · | · | ·
CNC(=O)[C@]1(C(F)(F)F)C[C@H](CCC2CCCCC2)CCCO1 | -3% | · | · | · | · | · | · | ·
CC[N+]1(CC(=O)c2ccc(Cl)cc2)CCCCC1 | -4% | · | · | · | · | · | · | ·
Cc1nn(CC(=O)Nc2ccc3c(c2)nc2n3CCN(C3CCCCC3)C2)c(=O)c2ccccc12 | 1% | 46* | 0 | -3 | 1 | 1 | 6 | 6%
CCOC(=O)C1(CC2CC2)CCN(S(=O)(=O)C[C@]23CC[C@H](CC2=O)C3(C)C)CC1 | -4% | 1 | 34* | -4 | 1 | 6 | 5 | ?
COc1ccccc1N/C=C/c1onc(C)c1[N+](=O)[O-] | -11% | 0 | 47* | -3 | -12 | 140* | 4 | ?
O=C(CSc1ccc(Br)cc1)N1CCN(C(=O)c2ccco2)CC1 | 4% | 60* | -1 | -5 | -26 | 3 | -3 | 0%
CCCN1CCN(CCCNC(=O)Cn2c(-c3cccs3)cc3ccccc32)CC1 | -3% | -1 | 0 | 0 | -4 | 6 | · | ·
Cc1nn(C)c(C(=O)NC(=S)Nc2ccccc2Br)c1Cl | 2% | 22 | 75* | 8 | -4 | 2 | -16 | 13µM*
CC1=C(C(=O)OCC(C)C)C(c2cc3c(cc2Br)OCO3)NC(=O)N1C (stereo not given) | -14% | 53* | -2 | 1 | 4 | 5 | -7 | ?
O=C(Cn1cncn1)c1ccccc1Br | 1% | 44* | 0 | 0 | 2 | 1 | -1 | 1%
Cn1ccc2cc(-c3ccc4ncnc(NCc5cccnc5)c4c3)ccc21 | · | -5 | -1 | 0 | 4 | 2 | · | ·
O=C(CNCc1ccccc1Cl)Nc1ccc(C(=O)N2CCCCC2)cc1 | -4% | 41* | -1 | -3 | -8 | 28 | 0 | -1%
O=C(c1cc2ccccc2oc1=O)N1CCCCCCC1 | -2% | 56* | 0 | 2 | -12 | 3 | -4 | -1%
COC(=O)CCCNC(=O)OCc1ccc([N+](=O)[O-])cc1 | 1% | 67* | -1 | -6 | 13 | 3 | -3 | 2%

Source: PubChem BioAssay
